Bioassay records deposited in PubChem by National Center for Advancing Translational Sciences (NCATS).
Cruzain Triton: cruzain (T. cruzi) inhibition with detergent; 0.43% of 200,000 active; purified cruzain, Z-FR-AMC fluorescence, 0.01% Triton; P25779; Potency, µM, for inactives: max response, negative = inhibition, actives largely listed as inhibitors;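 also: plate controls were neutral wells for no effect and buffer without enzyme for full effect; nearly all actives have a fitted effect of over 40% in size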
Target sequence (P25779 123-467 limits assumed): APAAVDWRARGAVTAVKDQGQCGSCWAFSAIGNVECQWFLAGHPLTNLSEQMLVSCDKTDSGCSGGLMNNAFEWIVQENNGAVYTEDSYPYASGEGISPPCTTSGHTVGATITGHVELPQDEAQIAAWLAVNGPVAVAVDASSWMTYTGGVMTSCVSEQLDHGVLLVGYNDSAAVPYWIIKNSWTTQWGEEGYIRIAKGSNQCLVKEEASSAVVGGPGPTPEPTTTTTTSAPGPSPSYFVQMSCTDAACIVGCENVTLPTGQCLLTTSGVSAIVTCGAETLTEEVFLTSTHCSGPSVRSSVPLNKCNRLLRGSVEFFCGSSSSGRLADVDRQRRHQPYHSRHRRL
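Read-out: AMC fluorescence (360 nm excitation, 450 nm emission), four reads over 2 min, first-to-third difference used. Conditions: cruzain 1.5 nM, Z-FR-AMC 2 uM, pH 5.5 acetate, 5 mM DTT, 0.01% Triton X-100.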
Cruzain inh noDet: blocks cruzain activity in detergent-free assay. purified cruzain, Z-FR-AMC fluorescence, no detergent. Potency, µM, for inactives: max response, negative = inhibition, hits mostly inhibitors. 2.3% of 200,000 active;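 also: plate controls were enzyme without inhibitor for no effect and buffer without enzyme for full effect; nearly all actives have a fitted effect of over 40% in size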
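Detergent-free condition (0.00005% Triton X-100) in acetate buffer pH 5.5 with DTT. 1.5 nM enzyme and compound were pre-mixed 15 min, then 2 uM Z-FR-AMC substrate added; reaction progress from fluorescence change between first and third reads (60 s).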
The depositor's hits bear a star. This is a sample that favours compounds with a hit; in the whole collection about 2.4% have one here. Calls follow the shape of the dose curve; as a rule, active = well fitted curve in the direction sought with a large enough effect; inconclusive = small, poorly fitted or top-dose-only effect, or another doubt; inactive = no such curve, though single readings can be large; an effect the other way counts as inactive or inconclusive. Potency is read from the fitted curve at half-maximal effect.

What do the screens show for `O=C(Nc1ccc2c(c1)OCO2)Nc1ccc(Cl)cc1Cl`?
Cruzain Triton: 6%; Cruzain inh noDet: 25µM*

What do the screens show for `O=C(NCCc1ccccc1)C(=O)N/N=C/c1ccc2c(c1)OCO2`?
Cruzain Triton: 5%; Cruzain inh noDet: 20µM*

Results for O=C(COc1ccc(Br)cc1)Nc1cc(S(=O)(=O)N2CCCCC2)ccc1N1CCCCC1 ?
Cruzain Triton: -5%; Cruzain inh noDet: inconclusive

What do the screens show for `Cc1cccc(C(=O)N2CCc3cc(CNS(=O)(=O)c4ccc(F)c(Cl)c4)ccc32)c1`?
Cruzain Triton: -1%; Cruzain inh noDet: -6%

What do the screens show for `CC(NC(=O)Nc1cc(Cl)ccc1Cl)c1c(-n2cccc2)sc2c1CCCC2` (stereo not given)?
Cruzain Triton: -4%; Cruzain inh noDet: 1%

Results for Cc1ccc(CNc2ncccc2-c2nc3cc(Cl)ccc3o2)cc1 ?
Cruzain Triton: -12%; Cruzain inh noDet: 10µM*

How did O=C(Nc1ccc(Cl)c(Cl)c1)Nc1nnc(CSc2ccccc2)s1 do in these assays?
Cruzain Triton: -1%; Cruzain inh noDet: 10µM*

What do the screens show for `CC1CC(C)CN(c2ccc(-n3cnnn3)cc2[N+](=O)[O-])C1` (stereo not given)?
Cruzain Triton: -6%; Cruzain inh noDet: 3%

Results for Cc1nc(-c2cccc(NS(=O)(=O)c3ccc4ccccc4c3)c2)cs1 ?
Cruzain Triton: -1%; Cruzain inh noDet: 25µM*

What do the screens show for `Oc1ccccc1C1=Nc2nc3ccccc3n2C(c2ccccc2)C1` (stereo not given)?
Cruzain Triton: -5%; Cruzain inh noDet: 25µM*

How did Cc1ccc(C)c(Cn2cc(S(=O)(=O)c3ccc(Cl)cc3)c(=O)c3cc(F)ccc32)c1 do in these assays?
Cruzain Triton: -1%; Cruzain inh noDet: -7%

What do the screens show for `CC(C)CN(C#N)c1nc(N2CCOCC2)nc(N2CCOCC2)n1`?
Cruzain Triton: 3%; Cruzain inh noDet: 19%

How did Cc1ccc(S(=O)(=O)c2nc(-c3cccc(C)c3)oc2N2CCCCC2)cc1 do in these assays?
Cruzain Triton: -3%; Cruzain inh noDet: 4%

What do the screens show for `CCCOc1ccc(C(=O)NC(=S)Nc2nc3ccc(C)cc3s2)cc1`?
Cruzain Triton: 7%; Cruzain inh noDet: 25µM*

What do the screens show for `COc1cccc(-c2cncnc2NCCc2cnc[nH]2)c1`?
Cruzain Triton: -3%; Cruzain inh noDet: 2%

How did O=C(CSc1ccccn1)c1ccc2c(c1)OCO2 do in these assays?
Cruzain Triton: -1%; Cruzain inh noDet: -9%

How did Clc1ccc2oc(-c3cccnc3NCc3ccccc3)nc2c1 do in these assays?
Cruzain Triton: -14%; Cruzain inh noDet: -6%

What do the screens show for `C[C@@H](C(=O)Nc1ccc2ccccc2c1)[C@H]1C[C@]1(C)[C@H](NS(=O)(=O)c1ccc2ccccc2c1)c1ccccc1`?
Cruzain Triton: 2%; Cruzain inh noDet: 10µM*

How did CC(=O)NC(Cc1c[nH]c2ccccc12)C(=O)OCC(=O)Nc1cc(C)on1 (stereo not given) do in these assays?
Cruzain Triton: -2%; Cruzain inh noDet: -1%

How did COc1cc(O)c(C(=O)/C=C/c2ccc(OC)c(O)c2)c(OC)c1 do in these assays?
Cruzain Triton: -8%; Cruzain inh noDet: inconclusive

What do the screens show for `COc1cccc(CNC(=O)c2ccc3c(c2)c(C)c(C)n3Cc2ccccc2)c1`?
Cruzain Triton: 1%; Cruzain inh noDet: inconclusive

What do the screens show for `CCc1nc2cccnc2n1-c1ccc(CC(=O)Nc2ccc(C)cc2)cc1`?
Cruzain Triton: -10%; Cruzain inh noDet: 2%

What do the screens show for `Cc1ccccc1OCC(=O)N/N=C/c1ccc2c(c1)OCCO2`?
Cruzain Triton: -5%; Cruzain inh noDet: -14%

How did Cc1nc(NC(=O)c2cccc(-c3cc4ccccc4oc3=O)c2)ccc1Br do in these assays?
Cruzain Triton: -11%; Cruzain inh noDet: 20µM*

Results for Cn1nnnc1SCCNCc1ccccc1OCc1ccccc1F ?
Cruzain Triton: 1%; Cruzain inh noDet: -10%

How did Cc1ccc(NC(=O)c2oc3ccccc3c2NC(=O)C2CCCCC2)cc1 do in these assays?
Cruzain Triton: 2%; Cruzain inh noDet: -7%

Results for O=C(Nc1ccc2nc(-c3ccc4nc[nH]c4c3)[nH]c2c1)c1cccs1 ?
Cruzain Triton: 13µM*; Cruzain inh noDet: inconclusive

What do the screens show for `COc1ccccc1/C=C/C(=O)c1ccc(Cl)cc1`?
Cruzain Triton: -1%; Cruzain inh noDet: 11%
